Screen size: about 290,000 compounds; about 27,000 (9.3%) were called active. The sample holds actives, similar compounds and a random draw of the others, so the mix is not that of the screen. Values without a mark were called inactive. Rule as the data show it: active = inhibition mostly above about 28% (no sharp cut-off); inactive = mostly below about 43%.

The nature of the test: A qHTS for Small Molecule Inhibitors of Shiga Toxin. Also: 0% is about no effect. To be noted: Vero cells, Shiga toxin protein synthesis inhibition reporter; at 38.7 µM, hits give high values. On the technique in general: In qHTS, concentration-response curves come from the screen itself.
On to `COc1ccc(CN2CCC(=O)c3ccccc3S2(=O)=O)cc1`, for which the inhibition (in general, the relative decrease from the control value, in per cent) is -3.72%.

As for `Cc1cc(OC(=O)c2ccccc2Cl)ccc1N1C(=O)CCC1=O`, the inhibition is 60.4% (active).

For `COc1ccccc1CC(=O)Nc1ccc([N+](=O)[O-])cc1OC`, the inhibition was 2.24%.

For the compound `O=C(CSc1ccc(-c2cccs2)nn1)Nc1ccccc1F`, the inhibition was 32.3%.

In the case of `O=C(Cc1ccccc1F)NC1CCSc2ccccc21` (stereo not drawn), the inhibition is 8.44%.

`CCOc1ccc2c(c1)C(c1ccc(C)cc1)=NNC(c1ccc(C)cc1)=N2`: the inhibition is 85.1% (active).

`CC(c1ccccn1)N(C)C(=O)c1ccc2nc(Cc3cccc(Cl)c3)oc2c1` (stereo not drawn): the inhibition was 73.2% (active).

For the compound `COc1cc2c(cc1OC)C(c1ccccc1Br)NC(=O)C2` (stereo not drawn), the inhibition is -13.7%.

Regarding `O=C(CSc1nc2ccccc2o1)N1CCN(c2ccc(Cl)cc2)CC1`, the inhibition is -1.01%.

Turning to `CCN(CC)C(=O)C(=O)c1cn(CC(=O)NCc2ccc3c(c2)OCO3)c2ccccc12`, the inhibition was -11.5%.

With `Cc1ccc(C(=O)NC(=S)Nc2ccc(N3CCOCC3)cc2)cc1`, the inhibition is 30%.

Take `Cc1nn(C(=O)c2ccoc2C)c(N)c1-c1ccccc1`: the inhibition is 131% (active).

In the case of `Cc1cc2cc(CNC(=O)c3cccs3)ccc2[nH]1`, the inhibition is 21.3% (active).

Regarding `COC(=O)c1c(NC(=O)C(=O)N2CCCCC2)sc2c1CC(C)(C)OC2`, the inhibition is -9.37%.

Turning to `CC(CC(=O)N1CCN(S(=O)(=O)c2ccccc2)CC1)n1cncn1` (stereo not drawn), the inhibition is -9.3%.

With `COc1ccccc1C(=O)NC(CCSC)C(=O)NNC(=O)c1csc(N2CCOCC2)n1` (stereo not drawn), the inhibition is -15.3%.

Take `C/C(=N/Nc1nc(-c2ccccc2)c(CC(=O)O)s1)c1ccccc1`: the inhibition is 68.4% (active).

In the case of `Cc1cc(C)c2oc(C(=O)Nc3ccc(S(=O)(=O)Nc4nccc(C)n4)cc3)cc(=O)c2c1`, the inhibition was 2.27%.

Consider `Cc1[nH]c2ccccc2c1C(=O)CN1CC(C)CC(C)C1` (stereo not drawn), for which the inhibition is -6.33%.

Take `Cn1cccc1C(=O)Nc1nccs1`: the inhibition was 39.3% (active).

For the compound `Cn1c(/C(C#N)=C2/CCCCCN2)nc2ccccc21`, the inhibition is 9.28%.

As to `O=C(COC(=O)c1n[nH]c2ccccc12)NCc1ccccc1`, the inhibition was -4.54%.

Regarding `COc1ccc(C(=O)NC(=S)NC2CCCCC2)cc1`, the inhibition is 91.2% (active).

With `Cc1ccc(C(C)C)cc1OCC(=O)Nc1ccccc1N1CCCC1`, the inhibition was 38.7%.

Take `O=C(O)/C=C/c1ccc2c(c1)OCCO2`: the inhibition was -2.74%.

Consider `O=C(N/N=C\c1cc(Br)c(Br)o1)C1COc2ccccc2O1` (stereo not drawn), for which the inhibition was 10.7%.

In the case of `N#Cc1ccc(S(=O)(=O)NCC(=O)OCC(=O)NCCc2ccccc2)cc1`, the inhibition was -5.8%.

On to `CN(C)c1ccc(/C=C/C(=O)c2ccc(C(C)(C)C)cc2)cc1[N+](=O)[O-]`, for which the inhibition is 27.8%.

`Cc1cccc(NC(=O)c2ccccc2NC(=O)C(C)(C)C)n1`: the inhibition was -16.5%.

Take `Cc1csc(NC(=S)Nc2cccc(Cl)c2)n1`: the inhibition is 126% (active).

With `CCn1c(=S)sc2c(=O)n(CC(=O)Nc3cccc(Br)c3)c(C)nc21`, the inhibition was 13.8%.

As for `Cc1ccc(NC(=O)CN2CCc3ccccc3C2)cc1C`, the inhibition is 17%.

On to `COc1ccc(C(=O)Nc2ccc3c(c2)OCO3)cc1OC`, for which the inhibition was 99% (active).

With `Cc1ccc(S(=O)(=O)N2CCC(C(=O)NCC3CCCO3)CC2)cc1` (stereo not drawn), the inhibition was -25.2%.

For the compound `O=C(c1cccc(Cl)c1)N1CCN(Cc2ccccc2)CC1`, the inhibition is -19.8%.

As for `CCOCCc1nn2c(=O)cc(CSCC(=O)Nc3cccc(C)c3C)nc2s1`, the inhibition is -13.9%.

`COc1ccccc1C(C)NC(=O)Cc1ccsc1` (stereo not drawn): the inhibition is -7.47%.

As to `COc1cccc(C(O)Cc2nc3ccccc3n2C)c1OC` (stereo not drawn), the inhibition is 10.7%.

In the case of `Cc1cccc(Nc2nc(-c3ccccc3)cs2)n1`, the inhibition was 150% (active).

For the compound `CCCCC(=O)NCc1ccc(F)cc1`, the inhibition is 21.3%.

`COc1ccc(-c2cc(C(=O)NCCCN3CCOCC3)no2)cc1`: the inhibition is 20%.

Regarding `O=C(COc1ccc(-c2ccccc2)cc1)NN=C1CCCC1`, the inhibition is -0.705%.

Take `CC(=O)NS(=O)(=O)c1ccc(NC(=O)C2C3C=CC(C3)C2C(=O)O)cc1` (stereo not drawn): the inhibition is -8.78%.

For `CN(C)CCCN(C(=O)COc1ccccc1)c1nc2c(Cl)cccc2s1`, the inhibition was -6.79%.

As to `Cc1ccc2c(CC(=O)NCc3cccs3)coc2c1`, the inhibition was 77.5% (active).

Take `COc1ccc(Cl)cc1C(=O)Nc1ccc(N(C)C(C)=O)cc1`: the inhibition was 22.6%.

For `O=C(CCCCCn1c(=S)[nH]c2cc3c(cc2c1=O)OCO3)N1CCN(c2ccc(F)cc2)CC1`, the inhibition is -1.92%.

With `COc1ccc(-c2cc(C(=O)n3cnc4ccccc43)c3ccccc3n2)cc1`, the inhibition is 6.77%.

On to `O=C(CCc1ccccc1)Nc1ccnn1C1CCN(Cc2ccc(OCCO)cc2)CC1`, for which the inhibition is 27.8%.

As to `COc1ccc(-c2csc3ncnc(N4CCN(S(=O)(=O)c5ccccc5C#N)CC4)c23)cc1`, the inhibition was -3.69%.

In the case of `COc1ccc(OC)c(NC(=O)CN(C)CCOc2ccc(Br)cc2)c1`, the inhibition was -23.8%.

Regarding `O=C(NCc1ccccn1)[C@]1(C(F)(F)F)C[C@H](CCc2ccccc2)CCCO1`, the inhibition is -3.98%.

For the compound `COc1ccc(Nc2nc(=O)[nH]nc2C)cc1`, the inhibition is 16.1%.

In the case of `Cc1nc2sc3c(c2c(=O)n1NC(=O)CCl)CCCC3`, the inhibition was -6.21%.

Take `O=C(NC(=S)Nc1ccccc1N1CCCCC1)c1ccc(F)cc1`: the inhibition is -27.2%.

For `Cc1cc(C)cc(NS(=O)(=O)Cc2ccccc2)c1`, the inhibition was 40.6%.

Turning to `Cc1ccc(-c2ccc(=O)n(Cc3ccc(F)cc3Cl)n2)cc1`, the inhibition is -3.36%.

Take `COc1ccc(Cc2nnnn2CC(=O)O)cc1`: the inhibition is 18.4%.

Consider `C/C(=C\c1ccccc1)C1NC(=O)c2c(sc3c2CCCC3)N1` (stereo not drawn), for which the inhibition was 34.2%.

As to `CN(C)/C=C(/C(=O)c1ccc(F)cc1)S(=O)(=O)c1ccc(F)cc1`, the inhibition was 58.3%.

Take `COc1ccc(C(=O)NCCSc2ccccc2C)cc1`: the inhibition is 47.6% (active).

As for `CCOCCOC(=O)C1=C(C)NC(=O)NC1c1ccc2c(c1)OCO2` (stereo not drawn), the inhibition was -11.9%.

With `COC(=O)c1ccccc1NC(=O)C1(S(=O)(=O)c2ccc(Cl)cc2)CC1`, the inhibition was -19.5%.
